The nature of assay [1]: Cell Viability - BJ (AID 421; calls by dose curve;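 further: potency means the concentration at half of the fitted maximal effect; cells exposed to compound for 40 hours at 37 °C before readout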). Particulars: BJ fibroblast viability, qHTS. The method in brief: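 Cytotoxicity in human BJ foreskin fibroblasts is scored as loss of cellular ATP after a 40-hour exposure, measured by luciferase luminescence. Controls are DMSO and 100 uM tamoxifen.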
In general terms: qHTS replaces the single test concentration by a dilution series.

Assay [2] is described as follows: Cell Viability - HepG2 (AID 433; calls by dose curve;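 further: potency means the concentration at half of the fitted maximal effect; cells exposed to compound for 40 hours; potency for ATP loss meaning cytotoxicity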). Conditions: qHTS. The essentials: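 ATP luminescence (CellTiter-Glo) after 40 h compound exposure, 37 °C, HepG2, 1500 cells/well, complete medium. Normalized: DMSO = basal, 100 uM tamoxifen = 100% inhibition. AC50 via standard Hill equation.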
The nature of assay [3]: Cell Viability - Mesenchymal (AID 546).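 Further: cells exposed to compound for 40 hours before reading.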 Particulars: mesenchymal cells viability, qHTS; activity change, negative = cytotoxicity: at 91.7 µM (top of the series). The essentials: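 Human kidney mesenchymal cells from normal renal glomeruli, 1000 cells/well, rested 5 hr at 37 °C, then treated 40 hr at 37 °C in complete medium. Cellular ATP read by CellTiter-Glo luminescence; AC50 from Hill-equation fits.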

Assay [4] is described as follows: Cellular Toxicity (caspase-3) Jurkat (AID 655).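 Further: cells exposed to compound for 16 h at 37 °C before reading.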 Particulars: Jurkat caspase-3 activation, luminescence; caspase-3 activation: at 92.2 µM (top of the series), DMSO = 0%, tamoxifen = 100%. The essentials: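 Luminescent caspase-3/7 readout (aminoluciferin substrate cleavage) in human T-cell leukemia Jurkat cells after 16 hr compound exposure. Concentration-response normalized to DMSO and 100 uM tamoxifen; AC50 by standard Hill equation.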

A short description of assay [5]: Cell Viability - LYMP2-003 (AID 965).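 Further: cells exposed to compounds for 24 h before reading; 0% = DMSO only and full effect = 92 µM tetraoctylammonium bromide; nearly all actives have a fitted effect of over 50% in size.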 Particulars: LYMP2-003 lymphoblastoid cell viability; series mostly up to 92.2 µM. The essentials:
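CellTiter-Glo luminescence (cellular ATP) after 24 h compound exposure at 37 C in complete medium; 2500 cells/well, 5 h settling beforehand. Concentration-response fitted to standard Hill equation for AC50. Tetraoctylammonium bromide served as positive control.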

Assay [6] in a line: Cell Viability - LYMP2-011 (AID 969).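 Further: 0% = DMSO only and full inhibition = 92 µM tetraoctylammonium bromide; nearly all actives have a fitted effect of over 60% in size.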 Particulars: LYMP2-011 lymphoblastoid cells viability; series mostly up to 92.2 µM. The method in brief:
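Acute toxicity is scored as a concentration-dependent drop in intracellular ATP of a human lymphoblastoid line after 24 hr treatment. Values are AC50s modeled with the Hill equation.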

The nature of assay [7]: Cell Viability - LYMP2-021 (AID 974).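 Further: compound exposure lasts 24 hours at 37 °C; on the % scale 0 is the no-effect control and ±100 the full control effect; nearly all actives have a fitted effect of over 55% in size.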 Particulars: LYMP2-021 lymphoblastoid cells viability; series mostly up to 92.2 µM. The essentials: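 Concentration-response cytotoxicity in a human lymphoblastoid line: 24 hr treatment at 37 C in complete culture medium, tetraoctylammonium bromide as positive control, luminescent ATP quantitation as viability measure.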
Assay [8] can be described thus: Cell Viability - LYMP2-023 (AID 975).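 Further: plate controls were DMSO only for no effect and 92 µM tetraoctylammonium bromide control for full effect; nearly all actives have a fitted effect of over 55% in size.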 Particulars: LYMP2-023 lymphoblastoid cell viability; series mostly up to 92.2 µM. The method in brief: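 Concentration-dependent drop in intracellular ATP measures acute cytotoxicity in a human lymphoblastoid line treated for 24 hours in complete culture medium. AC50 values are taken from Hill-equation fits of qHTS data.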
Assay [9] is described as follows: Cell Viability - LYMP2-025 (AID 976).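 Further: plate controls were DMSO only for no effect and tetraoctylammonium bromide control for full effect.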 Particulars: LYMP2-025 lymphoblastoid cell viability; series mostly up to 92.2 µM. The method in brief: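 In qHTS format, LYMP2-025 lymphoblastoid cells in complete culture medium received compound for 24 hr; ATP-based CellTiter-Glo signal gave viability, with AC50 derived by Hill equation.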
Assay [10] can be described thus: Cell Viability - LYMP2-002 (AID 977).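 Further: plate controls were DMSO only for no effect and 92 µM tetraoctylammonium bromide for full effect.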 Particulars: LYMP2-002 lymphoblastoid cell viability, qHTS; series mostly up to 92.2 µM. The method in brief:
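Human lymphoblastoid LYMP2-002 cells, 2500 per well, exposed to compounds for 24 h at 37 C in complete medium; viability read as intracellular ATP by CellTiter-Glo luminescence, AC50 from Hill fits.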

Assay [11] can be described thus: Cell Viability - LYMP2-008 (AID 980). Further: on the % scale 0 is the no-effect control and ±100 the full control effect; nearly all actives have a fitted effect of over 60% in size. Particulars: LYMP2-008 lymphoblastoid cell viability, qHTS; series mostly up to 92.2 µM. The method in brief:
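Acute cytotoxicity is scored as concentration-dependent loss of cellular ATP in a human lymphoblastoid line after 24 hr treatment at 37 C. ATP is quantified by luciferase luminescence.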

The nature of assay [12]: Cell Viability - LYMP2-014 (AID 983).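 Further: plate controls were DMSO only for no effect and 92 µM tetraoctylammonium bromide for full effect; nearly all actives have a fitted effect of over 50% in size.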 Particulars: LYMP2-014 lymphoblastoid cells, viability qHTS; series mostly up to 92.2 µM. The essentials:
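Decrease in intracellular ATP after 24 hr treatment at 37 C, measured by luciferase luminescence, indicated cytotoxicity. Concentration-response data were fitted with the standard Hill equation to give AC50.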

Assay [13] can be described thus: Cell Viability - LYMP2-016 (AID 984). Further: on the % scale 0 is the no-effect control and ±100 the full control effect; nearly all actives have a fitted effect of over 55% in size. Particulars: LYMP2-016 lymphoblastoid cell viability, qHTS; series mostly up to 92.2 µM. The method in brief:
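qHTS, 1536-well: 2500 LYMP2-016 cells/well, 5 hr 37 C, compound added, 24 hr 37 C, CellTiter-Glo 30 min RT, luminescence. Tetraoctylammonium bromide positive control. AC50 via Hill fit.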

The nature of assay [14]: Cell Viability - LYMP2-018 (AID 985).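 Further: compound exposure lasted 24 hr at 37 °C; plate controls were DMSO only for no effect and tetraoctylammonium bromide at 92 µM for full effect; nearly all actives have a fitted effect of over 50% in size.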 Conditions: LYMP2-018 lymphoblastoid cells, viability (qHTS); series mostly up to 92.2 µM. The essentials: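 Acute cytotoxicity is scored as a concentration-dependent drop in intracellular ATP after 24 hr exposure of the lymphoblastoid line in complete culture medium, measured by luciferase luminescence. Potency is expressed as AC50 from Hill modelling.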

A short description of assay [15]: Cell Viability - LYMP2-022 (AID 987).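 Further: 0% = DMSO alone and full effect = tetraoctylammonium bromide at 92 µM; nearly all actives have a fitted effect of over 55% in size.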 Conditions: LYMP2-022 lymphoblastoid cell viability; series mostly up to 92.2 µM. The method in brief:
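Acute toxicity in a human lymphoblastoid line is scored as decreased intracellular ATP after 24 hr compound treatment at 37 C. ATP is measured by CellTiter-Glo luminescence; curves are fitted with the Hill equation to give AC50.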

The nature of assay [16]: Cell Viability - LYMP2-024 (AID 988).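 Further: plate controls were DMSO only for no effect and 92 µM tetraoctylammonium bromide for full effect; nearly all actives have a fitted effect of over 60% in size.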 Particulars: LYMP2-024 lymphoblastoid cell viability; series mostly up to 92.2 µM. The essentials:
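Acute toxicity is measured as concentration-dependent loss of intracellular ATP in a human lymphoblastoid line treated 24 hours at 37 C. Luciferase luminescence quantifies ATP; AC50 values come from standard Hill-equation modelling.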

The nature of assay [17]: Cell Viability - LYMP2-026 (AID 989). Further: on the % scale 0 is the no-effect control and ±100 the full control effect; nearly all actives have a fitted effect of over 50% in size. Particulars: LYMP2-026 lymphoblastoid cell viability, qHTS; series mostly up to 92.2 µM. The method in brief: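 Concentration-dependent loss of intracellular ATP in human lymphoblastoid cells after 24 hr at 37 C, quantified by luciferase luminescence. AC50 derived from standard Hill equation.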
A short description of assay [18]: qHTS assay for small molecule antagonists of retinoid X receptor alpha signaling (AID 588546; active means well fitted inhibition curve with a large enough effect in the signal ratio, with a control signal flat, not every such curve was filed as active; the % refers to the signal ratio;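 further: cells stimulated with 9-cis-retinoic acid as agonist; on the % scale 0 is the no-effect control and ±100 the full control effect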). Conditions: HEK293T RXRa-UAS-bla, beta-lactamase ratio, antagonist mode; measured here: W530 green channel, cytotoxicity proxy. The method in brief:
(§1)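 Beta-lactamase reporter inhibition, read as CCF4 fluorescence ratio (ex 405, em 460/530 nm) after 2 h at RT. HEK293T UAS-bla cells, 2500/well, were stimulated with 9-cis-RA at 500 or 100 nM final alongside test compound for 18 h at 37 C.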

Assay [19] deals with Retinoic acid receptor RXR-alpha (Homo sapiens) (UniProt P19793). The assay is described as above. Particulars: HEK293T RXRa-UAS-bla, beta-lactamase ratio, antagonist mode. The method in brief:
as §1

Assay [20] is described as follows: qHTS assay for environmental chemicals that activate the Aryl hydrocarbon Receptor (AhR) signaling pathway (AID 651777). Further: % of control where 0% means no effect; nearly all actives have a fitted effect of over 15% in size. Conditions: 1A2-DRE human hepatoma cells, luciferase, 24 h; activation: stronger effect = higher value. The essentials:
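AhR activation is scored as a rise in luciferase from a stable DRE–CYP1A2 promoter construct in human hepatoma cells. Treatment lasts 24 hr at 37 C; detection uses One-Glo after 30 min at room temperature.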

SMILES strings stand for the structures. Where “and” joins values, the source holds several entries; their conditions need not be identical. Equal values may be shown once. Records with an inconclusive call do not appear. Calls of active or inactive are those of the source. Unless noted, the call rests on the fitted dose curve; in most records, active means well fitted curve in the direction sought with a large enough effect; inconclusive means small, poorly fitted or top-dose-only effect, or another doubt; inactive means no such curve, though single readings can be large; an effect the other way counts as inactive or inconclusive. A value given as a limit tells only on which side of the number the result lay.

Retinoic acid receptor RXR-alpha (Homo sapiens), sequence (P19793 whole entry, looked up): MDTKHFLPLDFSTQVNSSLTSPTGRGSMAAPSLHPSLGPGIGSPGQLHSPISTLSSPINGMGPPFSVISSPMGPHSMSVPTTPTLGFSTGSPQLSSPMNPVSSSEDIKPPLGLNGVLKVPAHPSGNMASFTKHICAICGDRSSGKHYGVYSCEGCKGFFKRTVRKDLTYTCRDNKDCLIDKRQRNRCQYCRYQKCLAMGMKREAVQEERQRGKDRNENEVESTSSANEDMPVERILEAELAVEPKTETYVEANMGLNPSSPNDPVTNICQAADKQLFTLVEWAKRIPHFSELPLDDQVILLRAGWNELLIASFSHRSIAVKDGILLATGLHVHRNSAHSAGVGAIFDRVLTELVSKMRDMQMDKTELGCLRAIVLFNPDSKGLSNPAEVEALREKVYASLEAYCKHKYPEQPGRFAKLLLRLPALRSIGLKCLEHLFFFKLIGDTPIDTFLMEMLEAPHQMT

For `CCCC(=O)OC(=O)CCC`, the Potency in [1] and in [2] was > 92 µM (inactive) each time. The Potency result in assay [3], in assay [4], in assay [5], in [6], in assay [7] and in assay [8] was “inactive” in each case. In addition, the Potency result in [9], in assay [10], in assay [11], in [12], in assay [13] and in [14] was “inactive” throughout. The Potency result in assay [15], in assay [16] and in [17] was “inactive” throughout. The max response in assay [18] is -8.03% and -4.72%; in assay [19] it was 2.23% (inactive) and 15.8% (inactive). Also, the activation in assay [20] is 0.206% (inactive) and -0.322% (inactive).

Regarding `O=C(OCc1ccccc1)c1ccccc1O`, the Potency in assay [1] and in assay [2] was > 92 µM (inactive) in each case. The Potency entry in assay [3], in [4], in assay [5], in assay [6], in [7] and in assay [8] was “inactive” throughout. Moreover, the Potency result in assay [9], in [10], in assay [11], in [12], in [13] and in [14] was “inactive” in each case. Further, the Potency result in assay [15], in assay [16] and in assay [17] was “inactive” throughout. The max response is -7.45% and -18.3% in assay [18]; -0.686% (inactive) and -0.189% (inactive) in assay [19]. Further, in assay [20], the activation was -0.76% (inactive) and -0.296% (inactive).

Turning to `O=[N+]([O-])c1cccc(I)c1`, the Potency in [1] and in [2] was > 92 µM (inactive) throughout. The Potency result in assay [3], in assay [4], in [5], in assay [6], in [7] and in [8] was “inactive” each time. Besides, the Potency entry in assay [9], in [10], in [11], in assay [12], in assay [13] and in [14] was “inactive” in each case. Moreover, the Potency entry in assay [15], in assay [16] and in [17] was “inactive” each time. Also, the max response in assay [18] is -5.01%; in assay [19], -4.26% (inactive). Besides, in assay [20], the activation is 0.159% (inactive).

`O=c1[nH]ncc2ccccc12`: the Potency in [1] and in assay [2] was > 92 µM (inactive) throughout. In addition, the Potency entry in [3], in assay [4], in assay [5], in assay [6], in [7] and in assay [8] was “inactive” throughout. For the same compound, the Potency result in assay [9], in assay [10], in [11], in [12], in [13] and in [14] was “inactive” each time. The Potency entry in [15], in assay [16] and in assay [17] was “inactive” each time. Also, the max response in [18] is -5.72%; in assay [19], 13% (inactive). Moreover, in [20], the activation was 0.167% (inactive).

On to `COc1ccc([N+](=O)[O-])cc1N`, for which the Potency in [1] and in [2] was > 92 µM (inactive) in each case. For the same compound, the Potency result in assay [3], in [4], in [5], in [6], in [7] and in assay [8] was “inactive” throughout. The Potency result in assay [9], in assay [10], in assay [11], in assay [12], in assay [13] and in assay [14] was “inactive” in each case. In addition, the Potency result in assay [15], in assay [16] and in assay [17] was “inactive” throughout. The max response was 0.433% and 4.58% in assay [18]; 4.59% (inactive) and -0.147% (inactive) in [19]. For the same compound, the activation in assay [20] is 1.04% (inactive) and 4.76% (inactive).

On to `COc1ccc(C(=O)Nc2ccccc2)cc1[N+](=O)[O-]`, for which the Potency in assay [1] and in [2] was > 92 µM (inactive) throughout. For the same compound, the Potency result in assay [3], in assay [4], in [5], in [6], in assay [7] and in assay [8] was “inactive” each time. The Potency entry in assay [9], in assay [10], in assay [11], in [12], in assay [13] and in assay [14] was “inactive” throughout. Further, the Potency entry in [16] and in assay [17] was “inactive” each time. In addition, the results for the max response in assay [18] and in [19] were -10.5% and -8.72% (inactive), respectively.
